SKOV3 invasion: ovarian cancer metastasis inhibition, 3D TME model; SKOV3ip1-GFP adhesion/invasion on 3D omental model, fluorescence; Potency, µM (top dose mostly 45.8 µM), for the others: at the top dose activity change, negative = inhibition, hits mostly inhibitors; hit rate 0.1% among 46,000;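 also: potency is read from the fitted curve at half-maximal effect; plate controls were DMSO wells for no effect and tomatine positive control wells for full effect; nearly all actives have a fitted effect of over 65% in size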
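Adhesion/invasion was scored as fixed GFP-labeled SKOV3ip1 cell counts (488/509 nm), normalized to DMSO and tomatine controls. Cancer cells in serum-free medium, with four compound doses (0.36-46 umol/L), sat 2 hr at RT then 16 hr at 37 C on a 48 hr fibroblast/mesothelial/ECM culture.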
PTAP-TSG101 blk: TSG101-PTAP interaction inhibition, HIV-1 budding; 44,000 tested, under 10 active; Potency, µM (highest dose often 115 µM), actives largely listed as inhibitors; Fluorescence polarization, FITC-PTAP peptide/Tsg101, 20 min; AID 1347069; also: potency is read from the fitted curve at half-maximal effect; 0% is about no effect
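Compounds pinned into 10 uM Tsg101 binding domain, then 50 nM FITC-PTAP peptide added in pH 7.5 HEPES buffer; FP read after 20 min, room temperature. Total S+P intensity flags fluorescent compounds; active cut-off <25 µM, efficacy <60%.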
B2AR arrestin ag: beta-arrestin recruitment by human beta2-adrenergic receptor ligands. 44,000 tested, under 10 active. HTLA Tango cells, beta-arrestin recruitment, luciferase luminescence, 18 h. Potency, µM (top dose mostly 46.1 µM), actives largely listed as activators. P07550;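 also: potency is read from the fitted curve at half-maximal effect; 0% = DMSO and full agonism = EC100 isoproterenol or metaproterenol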
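Ligand-induced beta-arrestin recruitment to recombinant beta2-AR is measured via a tTA-driven luciferase reporter in Tango cells after 18 hr compound exposure at 37 degrees C. Concentrations span up to 46 microM.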
DRV1 agonist: agonists of human resolvin D1 receptor DRV1 (GPR32). activation, % at 76.9 µM. hit rate 2.5% among 48,000. CHO-K1 GPR32 beta-arrestin PathHunter luminescence, 90 min; zero percent set by DMSO-only wells. O75388;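 active = activation of at least 60% and not above a set upper limit, about 1 call in 100 departs from these limits; inconclusive = activation of 40% to 60%, or above that upper limit; inactive = activation under 40%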; also: 0% is about no effect
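Agonism was scored as beta-arrestin recruitment to ProLink-fused GPR32 in stably transfected CHO-K1 cells, giving a chemiluminescent beta-Gal signal; compounds were incubated 90 min at 37 °C.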
NTMT1 inh: NTMT1 methyltransferase inhibition | Q9BV86 | NTMT1 MTase-Glo SAH luminescence, purified enzyme | Potency, µM (doses to about 114 µM), without a hit: top-dose activity change, negative = inhibition, actives largely listed as inhibitors | hit rate 2.5% among 59,000 | AID 1645870;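 also: potency is read from the fitted curve at half-maximal effect; plate controls were DMSO vehicle for no effect and no enzyme for full effect; nearly all actives have a fitted effect of over 65% in size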
GALK inhibitor: GALK (human) enzyme inhibition. P51570. recombinant GALK, Kinase-Glo ATP luminescence, 1 h. Potency, µM (highest dose often 57.5 µM), for the others: at the highest dose activity, negative = inhibition, most hits filed as inhibitors. 44,000 tested, under 10 active. AID 1347072;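 also: plate controls were full GALK reaction for no effect and reaction lacking GALK for full effect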
Target sequence (P51570 whole entry, looked up): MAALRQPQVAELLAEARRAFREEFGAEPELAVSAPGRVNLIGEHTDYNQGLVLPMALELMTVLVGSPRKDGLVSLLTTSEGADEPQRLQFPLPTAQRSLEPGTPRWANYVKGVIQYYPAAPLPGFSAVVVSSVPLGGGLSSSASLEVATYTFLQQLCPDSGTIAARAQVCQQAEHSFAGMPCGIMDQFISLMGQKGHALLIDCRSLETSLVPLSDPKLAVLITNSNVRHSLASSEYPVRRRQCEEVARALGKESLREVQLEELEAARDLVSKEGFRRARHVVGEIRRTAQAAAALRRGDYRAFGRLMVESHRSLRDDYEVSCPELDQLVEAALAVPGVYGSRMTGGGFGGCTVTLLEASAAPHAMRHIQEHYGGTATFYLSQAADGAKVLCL
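Human GALK (5 nM) was incubated with 35 uM ATP and 100 uM galactose in 20 mM HEPES pH 8.0 with MgCl2, NaCl, DTT and BSA for 1 h at room temperature. Remaining ATP was measured by Kinase-Glo Plus luminescence.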
Active calls of the source: *; i = inactive; ? = inconclusive; . = not tested or not shown; [ ] = dose if it differs, or a comment. Hits are enriched below; roughly 3.8% of the tested compounds scored in any of these assays. Unless noted, calls follow the shape of the dose curve; as a rule, active = well fitted curve in the direction sought with a large enough effect; inconclusive = small, poorly fitted or top-dose-only effect, or another doubt; inactive = no such curve, though single readings can be large; an effect the other way counts as inactive or inconclusive.

SMILES | SKOV3 invasion | PTAP-TSG101 blk | B2AR arrestin ag | DRV1 agonist | NTMT1 inh | GALK inhibitor
Cc1cc2ncc(-c3ccccc3)nc2cc1C | . | . | . | . | 44.7µM* | .
CCCN1C(C(=O)c2ccccc2)=C(OC(=O)c2ccc(OC)cc2)c2ccccc2S1(=O)=O | i | i | i | -15.9 | 0.0% | -3.2%
C[C@H](N)C(=O)N[C@@H](C)C(=O)NC1[C@H]2CN(c3nc4c(cc3F)c(=O)c(C(=O)O)cn4-c3ccc(F)cc3F)C[C@@H]12 (stereo partly specified) | . | . | . | -1.2 | ? | .
COc1ccccc1NC(=O)COc1ccc(-c2nn(C)c(=O)c3ccccc23)cc1 | i | i | i | 95.1* | 0.3% | 3.8%
Cc1ccc(Cl)cc1NC(=O)CSc1nc(C)c(C)c(C)c1C#N | i | i | i | 115.2* | 10.3% | 7.8%
Cc1ccc(-c2onc(C)c2C)cc1S(=O)(=O)NC1CCCCC1 | -9.0% | i | i | -19.6 | -6.2% | 0.2%
CCOc1cc(CNCCSc2nnnn2C)cc(Cl)c1OCc1ccc(Cl)cc1 | ? | i | i | 25.7 | 21.4% | -2.5%
COc1ccc(NC(=O)c2cc3c(-c4ccccc4F)nn(C)c3s2)c(OC)c1 | -3.7% | i | i | 8.2 | -2.0% | 8.5%
COC(=O)c1scc(-c2ccc(C)cc2)c1S(=O)(=O)Nc1c(C)cc(C)cc1C | 0.3% | i | i | -0.7 | -1.9% | 0.9%
Cc1ccccc1-c1nc2scc(CCNS(=O)(=O)c3ccccc3)n2n1 | -2.3% | i | i | 75.3* | -2.3% | -3.0%
Cc1cccc(NC(=O)CSc2nc(=O)n(Cc3ccncc3)c3c2CCC3)c1C | 1.4% | i | i | -9.2 | 1.1% | 1.9%
COc1cc(C2Nc3ccccc3-c3nnc(SCc4ccc(Cl)cc4)nc3O2)ccc1OCC(=O)O (stereo unspecified) | 6.1% | i | i | ? | 18.2% | -0.2%
CC1=C(c2ccc(C)c(C)c2)S(=O)(=O)N=C1N1CCC(C(=O)NCc2ccc(N(C)C)cc2)CC1 | -6.4% | i | i | 4.4 | -0.2% | 1.8%
CCOCCCNC(=O)c1c[nH]c2ccc(S(=O)(=O)Nc3cccc(Cl)c3C)cc2c1=O | 2.1% | i | i | 64.9* | 89.1µM* | 0.0%
Cc1ccc(S(=O)(=O)N2CCC(c3nnc(-c4cccc(C)c4)o3)CC2)cc1 | -6.7% | i | i | -14.2 | ? | -0.6%
O=S(=O)(c1ccc(Cl)cc1)c1nnn2c1nc(NCc1ccccc1)c1sccc12 | -3.2% | i | i | -9.0 | 89.1µM* | -8.3%
Cc1ccc(NC(=O)CSc2nc3ccc(NC(=O)c4ccco4)cc3s2)cc1 | -18.3% | i | i | 98.5* | -19.9% | -0.1%
CCOc1ccc(NC(=O)c2sc3ccccc3c2Cl)cc1 | -4.5% | i | i | 69.9* | . | 1.6%
CN1C(=O)c2ccccc2C1=O | . | . | . | 14.0 | 19.1% | .
O=C(Nc1ccc(F)c(Cl)c1)C1CCCN1S(=O)(=O)c1ccc(F)cc1 (stereo unspecified) | 4.2% | i | i | 83.3* | 4.6% | -0.1%
O=C(CSc1nc2c(c(=O)[nH]1)CCC2)Nc1cc(C(F)(F)F)ccc1Cl | 1.6% | i | i | 82.6* | 2.2% | 1.7%
O=C(NCCc1ccccc1)c1ccc(CSc2nc3ccncc3n2Cc2cccc(F)c2)cc1 | -12.6% | i | i | -21.7 | 12.7% | 0.2%
COc1ccccc1-c1nc(CNC(=O)Nc2ccccc2)c(C)o1 | 4.6% | i | i | 23.0 | -8.1% | 0.0%
COc1cccc(N2C(=O)c3ccccc3C2=O)n1 | . | . | . | . | -12.1% | .
CC(=O)c1ccc(NS(=O)(=O)c2ccc3[nH]c4c(c3c2)CCCC4)cc1 | -1.4% | i | i | 19.6 | -8.8% | -5.1%
Cc1ccc(Cl)cc1-n1c(=O)c2sc3ccccc3c2n(CC(=O)NC2CCCC2)c1=O | -6.8% | i | i | -49.3 | -0.4% | -0.2%
CCOc1ccc(S(=O)(=O)NCCc2csc(-c3ccc(Cl)cc3)n2)cc1 | i | i | i | 69.2* | ? | -0.5%
